D1 antagonist: blocks dopamine activation of the human D1 receptor; HEK293 TREx D1 cells, calcium flux, dopamine EC80; active compounds read low; 3.2% of 360,000 active; activity change, negative = inhibition, % at 10 µM; P21728; AID 504652; in the data active = activity change below about -30%; note: % is set by controls: 0 for no effect and ±100 for the full control effect
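Allosteric or orthosteric antagonism assessed as attenuation of the calcium response to EC80 dopamine, added 180 s after compound, in induced HEK293 Trex D1 cells loaded with no-wash calcium dye.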
TRHR PAM: allosterically enhances the human TRH receptor; TRHR cells, fluo-8 calcium fluorescence, EC20 TRH enhancement; enhancement, % at 2 µM; 0.66% of 360,000 active; AID 493056; in the data active = enhancement above about 30%; note: 0% is about no effect
Target sequence (P34981 whole entry, looked up): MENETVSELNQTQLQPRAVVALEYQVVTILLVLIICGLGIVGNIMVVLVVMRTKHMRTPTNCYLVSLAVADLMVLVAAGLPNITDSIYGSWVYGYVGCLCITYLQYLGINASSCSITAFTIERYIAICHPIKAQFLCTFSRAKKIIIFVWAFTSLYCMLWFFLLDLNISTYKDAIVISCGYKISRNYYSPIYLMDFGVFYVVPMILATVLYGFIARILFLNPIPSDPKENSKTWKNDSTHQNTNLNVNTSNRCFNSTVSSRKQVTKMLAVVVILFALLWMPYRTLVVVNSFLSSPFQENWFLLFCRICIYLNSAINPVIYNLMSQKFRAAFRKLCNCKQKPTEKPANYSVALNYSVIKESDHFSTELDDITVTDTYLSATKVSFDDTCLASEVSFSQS
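Enhancer read-out: after compound pinning and an initial kinetic agonist-mode read, an EC20 of TRH (10 nM final) was injected and fluo-8 calcium signal (Ex 480/Em 530) followed at 1 s/cycle for 100 cycles in TRHR-expressing cells.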
D1 agonist: human D1 receptor agonism. HEK293 T-REx D1 cells, calcium flux, agonist mode. 1% of 360,000 active. activation, % at 2 µM. P21728; note: 0% is about no effect
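Inducible HEK293 T-REx D1 cells, force-coupled to calcium signalling, were plated at 4000 cells/well with tetracycline and held overnight at 30 C. After no-wash calcium dye loading, compound-evoked calcium rise over 180 s flagged agonists.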
D1 PAM: enhances dopamine response at the human D1 receptor; P21728; HEK293 TREx D1 cells, calcium flux, dopamine EC20 potentiation; potentiation, % at 10 µM; 0.036% of 360,000 active; in the data active = potentiation above about 30%; note: 0% is about no effect
TRHR agonist: agonists of human TRH receptor. P34981. TRHR cells, calcium flux fluo-8, FDSS agonist mode. activation, % at 2 µM. 0.18% of 360,000 active. AID 493084; note: 0% is about no effect
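TRHR-expressing cells, plated overnight in medium with 10% serum, were loaded with fluo-8 calcium dye at room temperature. After a 10 s baseline, library compound was pin-added and calcium release was recorded kinetically (ex 480/em 530) as agonist response.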
* marks the source's active call; other numbers are inactive results. A selection: hits, their analogues and other compounds. The true share with any hit is near 4.7%. Cut-off read from the data, not from the text of the source, unless noted: active = activation above about 30%; inactive = the rest.

For Cc1cc(C=C2C(=O)c3ccccc3C2=O)c(C)n1-c1ccccc1 the results were D1 antagonist -0.6, TRHR PAM -8.8, D1 agonist 33.2*, D1 PAM -2.6 and TRHR agonist 6.0.
`O=S(=O)(c1ccc2c(c1)OCCO2)N1CCN(S(=O)(=O)c2ccc(Br)cc2F)CC1` gave D1 antagonist -1.2, TRHR PAM 2.7, D1 agonist -0.5, D1 PAM 2.1 and TRHR agonist 0.2.
Cc1cc(/C=C2\SC(=S)NC2=O)c(C)n1-c1cccc(O)c1 was read as D1 antagonist 0.9, TRHR PAM -3.7, D1 agonist 33.9*, D1 PAM -1.1 and TRHR agonist 3.8.
`COc1ccc(CN2C(=O)c3cccc4cccc2c34)cc1F` gave D1 antagonist -7.8, TRHR PAM -0.3, D1 agonist 9.3, D1 PAM -4.5 and TRHR agonist 1.7.
For CCOc1ccc(CCNC(=O)c2ccc(C)c(-n3c(C)nc4cccnc43)c2)cc1OCC the results were D1 antagonist 1.7, TRHR PAM 6.4, D1 agonist 0.8, D1 PAM -1.3 and TRHR agonist -0.4.
CCOC(=O)c1ccc(NC(=O)c2c(O)c3ccccc3n(C)c2=O)cc1 was read as D1 antagonist -72.9*, TRHR PAM 9.4, D1 agonist -0.8, D1 PAM -4.1 and TRHR agonist -0.2.
Screening CC(C(=O)OCC(=O)Nc1ccc2c(c1)OCO2)N1C(=O)c2ccccc2C1=O (centres undefined) returned D1 antagonist -4.5, TRHR PAM 4.9, D1 agonist 21.7, D1 PAM -5.5 and TRHR agonist -1.0.
For O=C(CNc1cc(S(=O)(=O)N2CCCC2)ccc1OCC(F)(F)F)Nc1ccc(SC(F)F)cc1 the results were D1 antagonist -51.4*, TRHR PAM -7.8, D1 agonist 11.4, D1 PAM -8.4 and TRHR agonist 1.4.
CCCn1c(-c2cccc(F)c2)nc2c1c(=O)[nH]c(=O)n2Cc1ccccc1 was read as D1 antagonist -1.1, TRHR PAM -3.6, D1 agonist 3.5 and TRHR agonist -0.5.
Screening Cc1ccc(Cn2c(=O)n(Cc3ccco3)c(=O)c3sc4ccccc4c32)cc1 returned D1 antagonist 11.4, TRHR PAM -10.2, D1 agonist 0.5, D1 PAM -1.8 and TRHR agonist 0.5.
For COc1ccc(C(C)(C)C)cc1NC(=O)COC(=O)c1ncc(Cl)c(Cl)c1Cl the results were D1 antagonist 3.8, TRHR PAM -2.3, D1 agonist 22.9, D1 PAM 13.1 and TRHR agonist 0.9.
Screening Cc1cccc(-n2c(C)cc(/C=C3\NC(=O)NC3=O)c2C)c1 returned D1 antagonist -40.4*, TRHR PAM 8.4, D1 agonist -0.5, D1 PAM -8.1 and TRHR agonist -0.4.
`c1ccc(-c2nc(N3CCNCC3)nc3ccccc23)cc1` gave D1 antagonist -9.7, TRHR PAM 5.3, D1 agonist 34.1*, D1 PAM -6.7 and TRHR agonist -0.9.
`COc1cccc(-c2ncc3ccccc3c2COC(=O)c2ccc(Br)cc2)c1` gave TRHR PAM 1.5, D1 agonist 2.2, D1 PAM -0.7 and TRHR agonist 0.7.
`COc1ccccc1N1CCN(C(=O)c2nn(-c3ccc(C)cc3)c(=O)n(C)c2=O)CC1` gave D1 antagonist -2.1, TRHR PAM -4.6, D1 agonist -0.5, D1 PAM 0.5 and TRHR agonist -0.3.
For CN(C(=O)c1cccc(S(=O)(=O)N2CCOCC2)c1)c1c(N)n(Cc2ccccc2)c(=O)[nH]c1=O the results were D1 antagonist 18.4, TRHR PAM -0.5, D1 agonist 0.6, D1 PAM 11.0 and TRHR agonist 0.0.
COc1ccc(C(=O)CSc2nnc(CNC(=O)c3ccccc3)o2)cc1 was read as D1 antagonist -5.0, TRHR PAM 2.4, D1 agonist 20.9, D1 PAM -5.2 and TRHR agonist -0.4.
For Cc1ccc(C2N=C(N)Nc3nc(=O)c4ccccc4n32)cc1 (centres undefined) the results were D1 antagonist 3.1, TRHR PAM 3.0, D1 agonist 2.6, D1 PAM -1.8 and TRHR agonist 0.9.
For CCOC(=O)C1(CCc2ccccc2)CCN(Cc2cc(OC)c(OC)cc2OC)CC1 the results were D1 antagonist -36.7*, TRHR PAM 9.9, D1 agonist 3.9, D1 PAM 1.9 and TRHR agonist -0.2.
Cc1csc(NC(=O)c2ccc(Cn3nc(C)c(Br)c3C)o2)n1 was read as D1 antagonist -14.0, TRHR PAM -9.1, D1 agonist 1.8, D1 PAM -5.5 and TRHR agonist -0.8.
`Cn1c(=O)oc2cc(S(=O)(=O)N3CCC(C(=O)Nc4ccc(F)c(Cl)c4)CC3)ccc21` gave D1 antagonist -52.3*, TRHR PAM 1.2, D1 agonist 3.5, D1 PAM -5.2 and TRHR agonist 0.4.
`O=C1/C(=C\c2cc([N+](=O)[O-])ccc2O)SC(=S)N1Cc1ccc(Cl)cc1` gave D1 antagonist -4.7, TRHR PAM 7.8, D1 agonist 196.8*, D1 PAM -6.2 and TRHR agonist 120.2*.
For Cc1cccc(N(CC(=O)NCCSCc2ccccc2)S(=O)(=O)c2ccccc2)c1C the results were D1 antagonist -0.3, TRHR PAM -10.1, D1 agonist 30.2*, D1 PAM -0.1 and TRHR agonist 1.5.
O=c1[nH]c2ccc(S(=O)(=O)N3CCN(S(=O)(=O)c4ccc5c(c4)OCCO5)CC3)cc2[nH]c1=O was read as D1 antagonist -17.4, TRHR PAM 3.8, D1 agonist 0.6, D1 PAM -1.8 and TRHR agonist -0.8.
Screening COc1ccc(N(CC(=O)NC2CCCCC2)C(=O)c2ccc(C)s2)cc1OC returned D1 antagonist 10.3, TRHR PAM 31.8*, D1 agonist -0.7, D1 PAM -2.7 and TRHR agonist -1.0.
Screening O=C(CN1CCC(C(=O)c2ccc(Cl)cc2)CC1)NC1CCCC1 returned D1 antagonist -3.2, TRHR PAM -10.5, D1 agonist 3.6, D1 PAM -4.5 and TRHR agonist 0.5.
Screening O=c1cc(O)c(-c2ccc(Cl)c(Cl)c2)c(Cl)[nH]1 returned D1 antagonist 0.5, TRHR PAM 35.0*, D1 agonist 0.8, D1 PAM -5.6 and TRHR agonist 0.6.
Screening COc1cccc(-n2cc(C(=O)Nc3ccccc3C(N)=O)c3ccccc3c2=O)c1 returned D1 antagonist -20.8, TRHR PAM 0.4, D1 agonist -0.9, D1 PAM -2.5 and TRHR agonist -0.2.
For O=C(COc1ccccc1O)Nc1ccc(Cl)cc1 the results were D1 antagonist -35.7*, TRHR PAM 0.6, D1 agonist 7.1, D1 PAM -3.2 and TRHR agonist 0.1.

Compound activity deposited in PubChem by National Center for Advancing Translational Sciences (NCATS).
